G9a block: qHTS Assay for Inhibitors of Histone Lysine Methyltransferase G9a; Potency, µM (titrated, usually from 102 µM), for inactives: top-dose activity, negative = inhibition, most hits filed as inhibitors; 8.8% of 350,000 active; G9a H3K9 monomethylation, AlphaScreen, 2 h; Histone-lysine N-methyltransferase EHMT2 (Homo sapiens), Q96KQ7; also: % is scaled to controls: 0 for no effect and ±100 for the full control effect; nearly all actives have a fitted effect of over 75% in size
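G9a (20 nM) was preincubated 15 min with compound, then reacted 2 h at room temperature with 500 nM biotin-H3K9 peptide and 20 µM SAM. Monomethyl-H3K9 detected by AlphaScreen using anti-H3K9me1 antibody.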
BAZ2B inh: qHTS Assay for Inhibitors of BAZ2B. AlphaScreen BAZ2B-H3K14Ac peptide displacement. 4.4% of 360,000 active. Potency, µM (highest dose often 114 µM), for the others: top-dose activity change, negative = inhibition, hits mostly inhibitors. Bromodomain adjacent to zinc finger domain protein 2B (Homo sapiens), Q9UIF8; also: % is scaled to controls: 0 for no effect and ±100 for the full control effect; nearly all actives have a fitted effect of over 60% in size
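In this displacement format the biotinylated H3(5-23) peptide acetylated at Lys14 serves as ligand at 50 nM, with BAZ2B at 50 nM in PBS pH 7.4 containing 0.01% Tween-20. Donor and acceptor beads are 10 ug/mL final.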
HP1b chromo inh: HTS for Inhibitors of HP1-beta Chromodomain Interactions with Methylated Histone Tails; Chromobox protein homolog 1 (Homo sapiens), P83916; AID 540317, 2011; Potency, µM (highest dose often 114 µM), for inactives: top-dose activity change, negative = inhibition, hits mostly inhibitors; 0.56% of 390,000 active; AlphaScreen HP1-beta / biotin-H3K9me3 peptide binding; also: nearly all actives have a fitted effect of over 70% in size
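AlphaScreen: HP1-beta (50 nM) preformed 30 min with biotin-H3(1-18)K9me3 peptide (50 nM) in PBS pH 7.4, 0.01% Tween-20. Compound added for 30 min at RT, then streptavidin donor/nickel chelate acceptor beads (10 ug/mL) for 30 min.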
Sfp inh: qHTS Assay for Inhibitors of Bacillus subtilis Sfp phosphopantetheinyl transferase (PPTase); Biochemical Sfp PPTase activity, qHTS; Potency, µM, for inactives: largest response in the series, negative = inhibition, most hits filed as inhibitors; 3.5% of 310,000 active; 4'-phosphopantetheinyl transferase ffp (Bacillus subtilis), Q9F4F7;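 also: the enzyme is Sfp with the accession as filed and its product quenches rhodamine fluorescence; 0% = enzyme reaction without inhibitor and -100% = no enzyme wells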
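With Hepes-Na pH 7.6 buffer containing 10 mM MgCl2, Sfp (15 nM) modified BHQ-2-YbbR (12.5 uM) using rhodamine-CoA (5 uM). Two reads 30 minutes apart at 525/598 nm yielded each well's rate.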
JMJD2A Tudor inh: qHTS Assay for Inhibitors of JMJD2A-Tudor Domain; Lysine-specific demethylase 4A (Homo sapiens), O75164; AlphaScreen JMJD2A-Tudor / H3K4me3 peptide binding; Potency, µM (doses to about 114 µM), without a hit: at the top dose activity change, negative = inhibition, usual class: inhibitors; 4.4% of 390,000 active; AID 504339, 2011; also: % is scaled to controls: 0 for no effect and ±100 for the full control effect; nearly all actives have a fitted effect of over 50% in size
Numbers without * were called inactive; ? = inconclusive; nt = not tested or not shown; [ ] = remark or other dose. The list is not random: actives were taken first. Their share in the collection is about 12%. Calls follow the shape of the dose curve; as a rule, active = well fitted curve in the direction sought with a large enough effect; inconclusive = small, poorly fitted or top-dose-only effect, or another doubt; inactive = no such curve, though single readings can be large; an effect the other way counts as inactive or inconclusive. Potency is read from the fitted curve at half-maximal effect.

SMILES | G9a block | BAZ2B inh | HP1b chromo inh | Sfp inh | JMJD2A Tudor inh
COC(=O)c1ccc([C@H]2Nc3ccc(S(=O)(=O)Nc4ccc(F)cc4)cc3[C@H]3C=CC[C@H]32)cc1 | 5.6µM* | ? | -14% | nt | ?
CCOC(=O)c1c(NC(=O)CSc2nnnn2-c2ccccc2OCC)sc2c1CC(C)(C)NC2(C)C | 50µM* | -37% | -4% | nt | -32%
CCN(CC)c1ccc(C(=O)N2CCN(Cc3ccccc3)CC2)cc1 | ? | -12% | -5% | 0% | ?
Cc1cccc(OC(C)C(=O)Nc2ccccc2C(=O)N2CCCCC2)c1 (stereo not drawn) | 35µM* | -7% | 16%[57 µM] | -20% | -13%
COc1ccc(/C=C2\SC(=S)N(c3cccnc3)C2=O)cc1 | -16%[12.7 µM] | -2% | 17%[57 µM] | 1% | 0%
CC(C)(O)[C@H](O)COc1c2occc2cc2ccc(=O)oc12 | 1.4µM* | -6% | -1% | 6% | -22%
COc1ccc(CC(=O)OC(C)C(=O)c2ccc(C)cc2)cc1 (stereo not drawn) | nt | 100% | 194% | -2% | 79%
CCCCN(CCCC)CC(O)Cn1cc(/C=C/C(=O)c2ccccc2)c2ccccc21 (stereo not drawn) | ? | -26% | 24% | nt | ?
COc1ccc(NC2c3ncccc3C(=O)N2Cc2ccccc2)c(OC)c1 (stereo not drawn) | 13µM* | ? | -15% | -9% | 25µM*
CCn1cc([N+](=O)[O-])c(C(=O)N2N=C(c3ccc(OC)cc3OC)CC2c2ccccc2O)n1 (stereo not drawn) | 45µM* | -2% | ? | -16% | ?
Cc1ccc(C2NNC(=O)C2NC(=O)c2ccccc2)cc1 (stereo not drawn) | 2.2µM* | -7% | 1% | -11% | ?
O=C(CNC(=O)c1ccccc1)NCCc1ccc(O)c(O)c1 | 8.9µM* | -19% | nt | 50µM* | nt
[O-]/C(=C(\C(=S)Nc1ccc(SC(F)F)cc1)[n+]1ccccc1)c1cc(Cl)ccc1Cl | 35µM* | ? | -18% | 7% | ?
COc1ccc(OCCSc2nnc(C(C)NC(=O)c3ccccc3F)n2C)cc1 (stereo not drawn) | 18%[59 µM] | 0% | 27% | 5% | -25%
CC(=O)Oc1ccc2nc(-c3ccco3)oc(=O)c2c1 | -38%[59 µM] | -24% | 21% | 8% | 28µM*
O=C(CSc1nnnn1-c1ccc(F)cc1)c1ccc(O)c(O)c1 | ? | 45µM* | -14% | 2% | ?
CCOC(=O)Cc1csc(NC(=O)/C=C/c2ccc(Br)o2)n1 | 50µM* | -33% | 21% | ? | -11%
COC(=O)NC(/C(C(=O)OC)=C(\C)NCc1ccccc1)c1cccc(C)c1 (stereo not drawn) | nt | nt | nt | 10% | nt
COc1cccc(CN(Cc2ccco2)C(c2ccc(F)cc2)c2nnnn2C(C)(C)C)c1 (stereo not drawn) | 50µM* | 21% | 47% | -4% | -14%
CCCn1c(=O)c(C(=O)NCc2ccco2)c(O)c2ccccc21 | ? | -27% | 4% | 13% | -10%
N#C[C@H]1[C@H](c2ccccc2)[C@](C#N)(C(=O)c2ccccc2)[C@@H]2C=Cc3ccccc3N21 | 25µM* | 28µM* | nt | 2% | nt
COc1ccc(C(=O)NC(=S)NNC(=O)c2ccc3ccccc3n2)cc1 | 13µM* | 79µM* | -23% | 13% | 50µM*
Cc1cc(NC(=O)CSc2ncc(C(=O)Nc3ccc(C)c(C)c3)c(=O)n2C)no1 | -2%[59 µM] | 0% | 25% | nt | 2%
O=C(O)CN1C(=O)/C(=C\c2ccccc2OCc2ccc(Cl)cc2Cl)SC1=S | 32µM* | ? | -13% | ? | 56µM*
COc1ccc(C(=O)NC(=S)NNC(=O)c2ccc(C)cc2)cc1 | nt | nt | 9% | nt | ?
SMILES | G9a block | BAZ2B inh | HP1b chromo inh | Sfp inh | JMJD2A Tudor inh
Cc1cccc(-c2c3c(=O)n(C)c(=O)n(C)c3cn2CCO)c1 | 22µM* | 8% | 48% | -16% | -16%
CC1CCCC(C)N1CC(O)COCc1ccccc1F (stereo not drawn) | -8%[2.33 µM] | ? | ? | -3% | 50µM*
COCCn1c(C)cc(/C=C2\NC(=S)N(C)C2=O)c1C | 10µM* | 50µM* | ? | -9% | -51%
Cc1c(C(=O)N2CCN(c3ncccn3)CC2)oc2c(Cl)cccc12 | 10% | 12% | 49% | nt | ?
CCc1nc(C)c(C(=O)N2CCCC(C(=O)Nc3cccc(-c4cccc(C)c4)c3)C2)o1 (stereo not drawn) | nt | 18% | 25% | -5% | -26%
COc1ccc(Nc2ncnc3c2c(-c2ccccc2)cn3-c2ccc(C)c(Cl)c2)cc1OC | -2%[59 µM] | ? | ? | nt | ?
CCN(CC)CCCNC(=O)Cn1nc(N2CCN(c3ccccc3OC)CC2)ccc1=O | -2%[59 µM] | 3% | 15% | nt | -7%
C#CCOCCOCCOCCNc1nc(N2CCN(C(=O)CCCCCCCCCCNC(=O)[C@H](CCCCN)n3cc(CCO)nn3)CC2)nc(N2CCN(C(=O)CCCCCCCCCCNC(=O)[C@H](CCCCN)n3cc(C[C@@H](C)CC)nn3)CC2)n1 | 14%[2.33 µM] | ? | 50µM* | nt | 22µM*
NNS(=O)(=O)c1ccc2c(c1)Cc1cc(S(=O)(=O)NN)ccc1-2 | 7.9µM* | -7% | 11% | -19% | -13%
Cc1ccc(C)c(CN2CCN(c3ncccn3)CC2)c1 | nt | ? | ? | -17% | 20µM*
CCCN=C1N(CC)C[C@@H]2[C@@H]3C(=O)N(C)C(=O)[C@@H]3[C@](C)(C(=O)OC)N12 | nt | nt | 64% | nt | -17%
Fc1cccc(CSc2nnc3c(n2)[nH]c2ccccc23)c1 | 24%[59 µM] | -10% | 36% | 17% | -14%
CCCn1c(SC(C)C(=O)O)nc2ccccc21 (stereo not drawn) | -39%[12.7 µM] | ? | 63% | 2% | ?
COc1ccc(CN2CCN(C(=O)c3cccs3)CC2)cc1 | 10µM* | 56µM* | ? | -24% | 1.3µM*
Cc1cccc(OCCC(=O)OCC(=O)Nc2c(C)nn(-c3ccccc3)c2C)c1 | 35µM* | -3% | 27% | nt | -7%

Compound activity: PubChem BioAssay, National Center for Advancing Translational Sciences (NCATS)
